# Results from PubChem BioAssay (EPA / NIEHS).
# Records with an inconclusive call do not appear. Calls of active or inactive are those of the source. Rule for the calls, unless noted: active = hit-call score of the fitted dose curve at least 0.9, where 1 is the maximum; inconclusive = response in the unintended direction; inactive = score below 0.9.
# What was measured:
# [1] = ATG_VDRE_CIS: Attagene CIS-FACTORIAL HepG2 Assay for human Vitamin D Receptor Element (VDRE) (AID 2282968; active = hit-call score of the fitted dose curve at least 0.9, where 1 is the maximum; inactive = score below 0.9); details: HepG2 VDRE cis-reporter transcription, actives raise or lower the signal
# How it was run: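 Compounds were applied for 24 h to HepG2 cells transfected with promoter-regulated reporter units. Total RNA was reverse-transcribed, and reporter amplicons were fluorescently labelled and sized by capillary electrophoresis.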
# [2] = target: Nuclear receptor subfamily 1 group I member 3 (Homo sapiens) (UniProt Q14994); assay: ATG_CAR_TRANS: Attagene TRANS-FACTORIAL HepG2 Assay for human Constitutive Androstane Receptor (CAR) (AID 2282969); details: HepG2 Attagene TRANS-FACTORIAL CAR reporter;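 note: activators raise reporter mRNA above DMSO so AC50 marks induction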
# Sequence of Nuclear receptor subfamily 1 group I member 3 (Homo sapiens) (Q14994 whole entry, looked up, the tested form may be a part): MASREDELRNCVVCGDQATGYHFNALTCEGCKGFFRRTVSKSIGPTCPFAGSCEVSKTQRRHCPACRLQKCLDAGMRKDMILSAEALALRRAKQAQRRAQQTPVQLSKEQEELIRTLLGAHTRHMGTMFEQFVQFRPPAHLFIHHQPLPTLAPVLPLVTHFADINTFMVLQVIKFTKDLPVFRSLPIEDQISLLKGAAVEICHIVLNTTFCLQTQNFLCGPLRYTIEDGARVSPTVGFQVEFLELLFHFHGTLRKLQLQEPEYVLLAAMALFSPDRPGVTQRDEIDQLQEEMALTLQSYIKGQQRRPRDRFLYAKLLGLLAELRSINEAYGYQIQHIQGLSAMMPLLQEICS
# How it was run: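 Transiently transfected HepG2, multiplex TRANS reporters (CAR-Gal4 chimera driving GAL4-UAS reporter). 24 h dosing. Readout: reporter transcript by RT-PCR + capillary electrophoresis, fluorescence intensity; positive direction vs DMSO.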
# [3] = target: Estrogen receptor (Homo sapiens) (UniProt P03372); assay: ATG_ERa_TRANS: Attagene TRANS-FACTORIAL HepG2 Assay for human Estrogen Receptor alpha (ERa) (AID 2282970); details: HepG2 Attagene TRANS ERa GAL4 reporter, mRNA
# Sequence of Estrogen receptor (Homo sapiens) (P03372 whole entry, looked up, the tested form may be a part): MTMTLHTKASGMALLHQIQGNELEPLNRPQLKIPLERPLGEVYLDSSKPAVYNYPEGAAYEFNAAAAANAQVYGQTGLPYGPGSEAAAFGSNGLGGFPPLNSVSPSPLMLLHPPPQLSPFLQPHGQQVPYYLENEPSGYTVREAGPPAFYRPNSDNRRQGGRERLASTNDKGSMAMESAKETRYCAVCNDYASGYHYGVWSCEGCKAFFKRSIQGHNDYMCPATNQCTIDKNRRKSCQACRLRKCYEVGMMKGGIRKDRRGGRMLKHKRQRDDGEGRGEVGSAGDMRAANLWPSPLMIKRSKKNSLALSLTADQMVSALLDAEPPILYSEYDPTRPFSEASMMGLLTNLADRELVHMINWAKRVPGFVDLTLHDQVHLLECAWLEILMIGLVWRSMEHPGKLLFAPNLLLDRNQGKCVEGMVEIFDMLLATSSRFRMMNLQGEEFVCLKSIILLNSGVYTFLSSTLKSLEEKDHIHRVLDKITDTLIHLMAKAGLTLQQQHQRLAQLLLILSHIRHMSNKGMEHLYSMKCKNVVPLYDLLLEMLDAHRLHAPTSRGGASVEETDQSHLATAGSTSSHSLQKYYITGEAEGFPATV
# How it was run: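 Signal derives from fluorescence of labelled reporter PCR fragments separated by capillary electrophoresis. HepG2 cells transiently carrying multiple GAL4-UAS reporter units were treated 24 hours, and induction above DMSO baseline was fitted as activity.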
# [4] = target: Steroid hormone receptor ERR1 (Homo sapiens) (UniProt P11474); assay: ATG_ERRa_TRANS: Attagene TRANS-FACTORIAL HepG2 Assay for human Estrogen-Related Receptor alpha (ERRa) (AID 2282971); details: HepG2 Attagene TRANS reporter, ERRa transactivation
# Sequence of Steroid hormone receptor ERR1 (Homo sapiens) (P11474 whole entry, looked up, the tested form may be a part): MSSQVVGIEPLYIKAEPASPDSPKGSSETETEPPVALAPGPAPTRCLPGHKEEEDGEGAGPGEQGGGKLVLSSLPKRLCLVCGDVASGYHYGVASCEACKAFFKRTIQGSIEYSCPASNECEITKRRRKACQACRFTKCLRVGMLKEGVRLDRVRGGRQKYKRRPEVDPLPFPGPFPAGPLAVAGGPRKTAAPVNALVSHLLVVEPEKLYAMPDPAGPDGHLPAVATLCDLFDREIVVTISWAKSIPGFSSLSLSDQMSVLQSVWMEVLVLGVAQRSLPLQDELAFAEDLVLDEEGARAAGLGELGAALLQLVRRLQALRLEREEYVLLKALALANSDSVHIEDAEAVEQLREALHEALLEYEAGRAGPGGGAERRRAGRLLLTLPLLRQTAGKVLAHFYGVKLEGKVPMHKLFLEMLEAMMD
# How it was run: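 Signal gain relative to DMSO for an ERRa-Gal4 chimeric receptor, read as reporter mRNA by RT-PCR/capillary electrophoresis. Human HepG2 liver cells, transient multiplex reporter transfection, 24 h chemical exposure.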
# [5] = ATG_M_19_TRANS: Attagene TRANS-FACTORIAL HepG2 Assay for M19 Transcription Factor (Internal Marker) (AID 2282974); details: HepG2 Attagene TRANS-FACTORIAL M19 internal marker reporter
# How it was run: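 Background-control readout: after 24 h chemical exposure of transfected HepG2 carrying GAL4-driven reporter units, RNA was reverse-transcribed, amplified, fluorescently labeled and sized by capillary electrophoresis; gain-of-signal fit against DMSO.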
# [6] = ATG_GAL4_TRANS: Attagene TRANS-FACTORIAL HepG2 Assay for GAL4 (Internal Marker) (AID 2282976); details: HepG2 Attagene TRANS GAL4 internal marker reporter
# How it was run: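 Liver HepG2 line bearing multiplexed GAL4-UAS reporter constructs; 24 h chemical treatment. Transcripts were quantified as fluorescent fragments on capillary electrophoresis after RT-PCR and HpaI cut, with activity fitted upward from DMSO.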
# [7] = target: Estrogen-related receptor gamma (Homo sapiens) (UniProt P62508); assay: ATG_ERRg_TRANS: Attagene TRANS-FACTORIAL HepG2 Assay for human Estrogen-Related Receptor gamma (ERRg) (AID 2282977); details: HepG2 Attagene TRANS reporter, ERRg transactivation;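 note: hits increase reporter signal over DMSO so potencies reflect activators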
# Sequence of Estrogen-related receptor gamma (Homo sapiens) (P62508 whole entry, looked up, the tested form may be a part): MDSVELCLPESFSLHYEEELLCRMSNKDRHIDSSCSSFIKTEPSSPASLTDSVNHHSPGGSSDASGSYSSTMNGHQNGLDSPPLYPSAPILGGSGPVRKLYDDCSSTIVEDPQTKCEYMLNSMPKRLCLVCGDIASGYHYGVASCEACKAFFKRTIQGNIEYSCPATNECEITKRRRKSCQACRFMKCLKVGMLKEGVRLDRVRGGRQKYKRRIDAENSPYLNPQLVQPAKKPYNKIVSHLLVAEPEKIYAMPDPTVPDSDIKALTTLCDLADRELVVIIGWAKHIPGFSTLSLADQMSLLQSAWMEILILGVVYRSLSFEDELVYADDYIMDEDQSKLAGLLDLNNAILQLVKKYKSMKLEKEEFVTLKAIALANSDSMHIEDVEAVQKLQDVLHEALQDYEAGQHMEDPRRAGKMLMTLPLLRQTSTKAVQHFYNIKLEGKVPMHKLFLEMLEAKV
# How it was run: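 Exogenous NR-Gal4 chimera activity measured as reporter transcript induction after 24 h in transiently transfected HepG2 cells. RNA reverse-transcribed, PCR-amplified, 6-FAM-labelled and resolved by capillary electrophoresis; increase over DMSO baseline.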
# [8] = target: X-box-binding protein 1 (Homo sapiens) (UniProt P17861); assay: ATG_Xbp1_CIS: Attagene CIS-FACTORIAL HepG2 Assay for human X-box Binding Protein 1 (XBP1) (AID 2282972; active = hit-call score of the fitted dose curve at least 0.9, where 1 is the maximum; inactive = score below 0.9); details: HepG2 XBP1 cis-element reporter, Attagene multiplex; actives raise or lower the signal
# Sequence of X-box-binding protein 1 (Homo sapiens) (P17861 whole entry, looked up): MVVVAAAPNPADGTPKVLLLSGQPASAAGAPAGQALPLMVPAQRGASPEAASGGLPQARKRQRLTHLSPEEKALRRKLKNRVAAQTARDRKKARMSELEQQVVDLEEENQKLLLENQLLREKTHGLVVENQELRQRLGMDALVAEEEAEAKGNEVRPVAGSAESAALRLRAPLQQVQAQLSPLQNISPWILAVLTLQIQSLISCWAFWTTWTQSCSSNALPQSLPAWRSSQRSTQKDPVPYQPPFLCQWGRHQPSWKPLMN
# How it was run: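 Multiplexed cis-reporter readout in transfected HepG2 liver cells. Exposure lasted 24 hours. Activity in either direction was fitted against DMSO as negative control and baseline.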
# [9] = target: Androgen receptor (Homo sapiens) (UniProt P10275); assay: ATG_AR_TRANS: Attagene TRANS-FACTORIAL HepG2 Assay for human Androgen Receptor (AR) (AID 2282973); details: HepG2 Attagene TRANS-FACTORIAL AR reporter transcription
# Sequence of Androgen receptor (Homo sapiens) (P10275 whole entry, looked up, the tested form may be a part): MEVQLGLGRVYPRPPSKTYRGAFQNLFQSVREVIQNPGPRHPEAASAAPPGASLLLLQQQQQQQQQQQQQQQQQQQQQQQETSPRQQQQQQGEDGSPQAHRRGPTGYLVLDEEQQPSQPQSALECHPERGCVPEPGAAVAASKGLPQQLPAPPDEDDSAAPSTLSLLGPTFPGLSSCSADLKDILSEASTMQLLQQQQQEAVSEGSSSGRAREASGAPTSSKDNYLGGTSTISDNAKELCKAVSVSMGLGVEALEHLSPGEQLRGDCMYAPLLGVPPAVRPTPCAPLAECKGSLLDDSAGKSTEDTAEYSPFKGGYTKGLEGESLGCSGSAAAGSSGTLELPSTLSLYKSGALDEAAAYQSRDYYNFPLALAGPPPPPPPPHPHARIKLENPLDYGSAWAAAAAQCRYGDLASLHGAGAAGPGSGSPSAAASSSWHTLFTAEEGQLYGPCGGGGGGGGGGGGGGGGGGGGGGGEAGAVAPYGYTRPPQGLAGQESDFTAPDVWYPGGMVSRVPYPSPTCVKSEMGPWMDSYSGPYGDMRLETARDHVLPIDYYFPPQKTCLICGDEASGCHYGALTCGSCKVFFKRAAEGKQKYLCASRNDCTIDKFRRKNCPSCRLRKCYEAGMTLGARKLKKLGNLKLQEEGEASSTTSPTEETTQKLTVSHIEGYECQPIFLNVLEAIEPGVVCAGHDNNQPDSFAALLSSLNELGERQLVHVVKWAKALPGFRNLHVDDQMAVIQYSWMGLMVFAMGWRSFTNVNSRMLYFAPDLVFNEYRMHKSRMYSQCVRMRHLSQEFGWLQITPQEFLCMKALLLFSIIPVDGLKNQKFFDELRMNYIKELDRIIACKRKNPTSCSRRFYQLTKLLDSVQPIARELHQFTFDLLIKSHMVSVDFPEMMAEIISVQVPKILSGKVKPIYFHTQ
# How it was run: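 Chimeric nuclear receptor–Gal4 activity was assessed in human HepG2 hepatocytes after 24 h chemical dosing. Induced reporter mRNA was detected via labelled RT-PCR fragments on capillary electrophoresis, and gain of signal was analysed against DMSO.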
# [10] = target: Glucocorticoid receptor (Homo sapiens) (UniProt P04150); assay: ATG_GR_TRANS: Attagene TRANS-FACTORIAL HepG2 Assay for human Glucocorticoid Receptor (GR) (AID 2282978); details: HepG2 Attagene TRANS GR reporter, mRNA transcription;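 note: activators score as hits since higher reporter transcript over DMSO is fitted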
# Sequence of Glucocorticoid receptor (Homo sapiens) (P04150 whole entry, looked up, the tested form may be a part): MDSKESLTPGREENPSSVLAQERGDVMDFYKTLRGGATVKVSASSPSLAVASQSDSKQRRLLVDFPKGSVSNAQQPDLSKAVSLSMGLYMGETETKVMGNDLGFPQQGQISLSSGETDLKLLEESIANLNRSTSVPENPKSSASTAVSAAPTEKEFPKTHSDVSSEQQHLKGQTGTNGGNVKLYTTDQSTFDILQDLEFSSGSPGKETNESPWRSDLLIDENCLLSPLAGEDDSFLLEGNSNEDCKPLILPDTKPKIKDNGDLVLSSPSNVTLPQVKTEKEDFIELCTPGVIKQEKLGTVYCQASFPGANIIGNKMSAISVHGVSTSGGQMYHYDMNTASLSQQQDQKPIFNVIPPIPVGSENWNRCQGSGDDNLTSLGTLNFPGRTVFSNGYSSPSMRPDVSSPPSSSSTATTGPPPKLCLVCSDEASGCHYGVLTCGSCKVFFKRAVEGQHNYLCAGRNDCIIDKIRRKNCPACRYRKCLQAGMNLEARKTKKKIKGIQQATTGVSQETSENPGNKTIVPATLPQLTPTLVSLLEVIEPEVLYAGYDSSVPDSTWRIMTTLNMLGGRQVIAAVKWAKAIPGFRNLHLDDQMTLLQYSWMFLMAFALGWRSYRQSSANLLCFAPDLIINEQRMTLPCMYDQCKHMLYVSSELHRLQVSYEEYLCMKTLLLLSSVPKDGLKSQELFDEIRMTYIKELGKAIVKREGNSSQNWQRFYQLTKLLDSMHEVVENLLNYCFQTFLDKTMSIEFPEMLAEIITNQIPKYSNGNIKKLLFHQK
# How it was run: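 Readout is reporter transcript from a chimeric GR-Gal4 acting on GAL4-UAS in transfected human HepG2 liver cells after 24 h exposure, quantified by RT-PCR and capillary electrophoresis. Activation fitted upward against DMSO.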
smiles,measurement,setting,value
CC(C)=CC1C(C(=O)OCc2cccc(Oc3ccccc3)c2)C1(C)C (centres undefined),outcome,[1],inactive
same,outcome,[2],inactive
same,AC50,[3],12.8 µM (active)
same,outcome,[4],inactive
same,outcome,[5],inactive
same,outcome,[6],inactive
same,outcome,[7],inactive
ClCc1ccccc1CCl,AC50,[1],13.5 µM (active)
same,outcome,[2],inactive
same,outcome,[3],inactive
same,AC50,[8],12.6 µM (active)
Cc1cccc(N=Nc2ccc(N(C)C)cc2)c1,AC50,[1],19.8 µM (active)
same,outcome,[2],inactive
same,outcome,[3],inactive
same,outcome,[8],inactive
same,outcome,[7],inactive
CCCCOP(=O)(CCCC)OCCCC,AC50,[1],17.7 µM (active)
same,outcome,[2],inactive
same,outcome,[4],inactive
same,outcome,[8],inactive
same,outcome,[9],inactive
same,outcome,[5],inactive
same,outcome,[6],inactive
same,outcome,[7],inactive
same,outcome,[10],inactive
O=[N+]([O-])c1c2ccccc2cc2ccccc12,outcome,[1],inactive
same,outcome,[2],inactive
same,AC50,[3],5.59 µM (active)
same,outcome,[4],inactive
same,outcome,[8],inactive
same,outcome,[7],inactive
CCCSP(=S)(OCC)Oc1ccc(SC)cc1 (centres undefined),AC50,[1],4.63 µM (active)
same,outcome,[2],inactive
same,AC50,[3],4.92 µM (active)
same,outcome,[5],inactive
same,outcome,[7],inactive
CCOP(=S)(OCC)Oc1ccc(Cl)cc1Cl,AC50,[1],13.9 µM (active)
same,outcome,[2],inactive
same,AC50,[3],7.91 µM (active)
same,outcome,[8],inactive
same,outcome,[5],inactive
CCOP(=O)(OCC)SCCSCC,outcome,[1],inactive
same,outcome,[3],inactive
same,outcome,[4],inactive
CC(C)(C#N)N=NC(C)(C)C#N,outcome,[1],inactive
same,outcome,[2],inactive
same,outcome,[8],inactive
same,outcome,[5],inactive
same,outcome,[10],inactive
Cc1cccc(OP(=O)(Oc2cccc(C)c2)Oc2cccc(C)c2)c1,AC50,[1],4.85 µM (active)
same,outcome,[2],inactive
same,outcome,[8],inactive
same,outcome,[5],inactive
Cc1cc(Cl)ccc1O,outcome,[1],inactive
same,outcome,[2],inactive
same,outcome,[8],inactive
same,outcome,[5],inactive
same,outcome,[10],inactive
COC(F)(C(F)(F)C(F)(F)F)C(F)(C(F)(F)F)C(F)(F)F (centres undefined),outcome,[1],inactive
same,outcome,[3],inactive
same,outcome,[4],inactive
same,outcome,[8],inactive
same,outcome,[9],inactive
same,outcome,[5],inactive
same,outcome,[6],inactive
same,outcome,[10],inactive
O=C(NC(=O)c1c(F)cccc1F)Nc1cc(Cl)c(OC(F)(F)C(F)C(F)(F)F)cc1Cl (centres undefined),outcome,[1],inactive
same,outcome,[3],inactive
same,outcome,[8],inactive
C=C(C)[C@@H]1CC=C(C=O)CC1,outcome,[1],inactive
same,outcome,[3],inactive
same,outcome,[4],inactive
same,outcome,[8],inactive
CCCSP(=S)(OCC)Oc1ccc(Cl)cc1Cl (centres undefined),outcome,[1],inactive
same,AC50,[3],2.91 µM (active)
same,outcome,[4],inactive
same,outcome,[10],inactive
O=c1[nH]c2ccccc2n1C1CCN(CCCC(c2ccc(F)cc2)c2ccc(F)cc2)CC1,outcome,[1],inactive
same,outcome,[3],inactive
same,outcome,[4],inactive
same,outcome,[8],inactive
same,outcome,[5],inactive
same,outcome,[6],inactive
same,outcome,[7],inactive
same,outcome,[10],inactive
CC(c1ccccc1)(c1ccc(O)cc1)c1ccc(O)cc1,AC50,[1],1.8 µM (active)
same,AC50,[3],0.145 µM (active)
same,outcome,[4],inactive
same,AC50,[8],15 µM (active)
same,outcome,[5],inactive
same,outcome,[7],inactive
same,outcome,[10],inactive
O=C(N[C@H]1CN2CCC1CC2)c1ccc2c(c1)OCCO2,outcome,[1],inactive
same,outcome,[2],inactive
same,outcome,[8],inactive
same,outcome,[9],inactive
same,outcome,[6],inactive
same,outcome,[7],inactive
same,outcome,[10],inactive
